Measured values published in PubChem BioAssay (NCATS).
Inconclusive results are not listed. Calls of active or inactive are those of the source. Unless noted, the call rests on the fitted dose curve; in most records, active means well fitted curve in the direction sought with a large enough effect; inconclusive means small, poorly fitted or top-dose-only effect, or another doubt; inactive means no such curve, though single readings can be large; an effect the other way counts as inactive or inconclusive.

Legend:
[1] = molecular target: Cytochrome P450 1A2 (Homo sapiens) (UniProt P05177); assay: p450-cyp1a2 (AID 410; calls by dose curve; further: potency means the concentration at half of the fitted maximal effect)
Chain of Cytochrome P450 1A2 (Homo sapiens) (P05177 whole entry, looked up): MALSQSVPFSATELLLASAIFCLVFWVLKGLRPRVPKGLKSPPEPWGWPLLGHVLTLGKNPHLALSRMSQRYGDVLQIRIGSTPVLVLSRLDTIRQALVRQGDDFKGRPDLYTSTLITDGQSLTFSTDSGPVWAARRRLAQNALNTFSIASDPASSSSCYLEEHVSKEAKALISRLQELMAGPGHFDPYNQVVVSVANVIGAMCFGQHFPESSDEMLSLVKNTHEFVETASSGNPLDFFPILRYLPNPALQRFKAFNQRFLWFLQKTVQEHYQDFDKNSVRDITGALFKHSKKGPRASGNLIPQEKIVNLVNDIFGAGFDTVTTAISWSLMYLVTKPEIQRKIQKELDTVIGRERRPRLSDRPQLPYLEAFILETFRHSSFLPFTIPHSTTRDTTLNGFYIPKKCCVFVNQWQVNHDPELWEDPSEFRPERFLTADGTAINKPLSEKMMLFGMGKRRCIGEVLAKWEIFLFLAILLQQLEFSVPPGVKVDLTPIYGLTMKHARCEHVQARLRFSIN
Procedure, shortened: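 20nM CYP1A2, 100uM Luciferin-ME (=Km), 100mM KPO4; cpd 10 min RT; +NADPH regen, 60 min RT; stop/detect 20 min; luminescence. Normalized to furafylline 57 uM = full inhibition.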

[2] = molecular target: Mitogen-activated protein kinase 10 (Mus musculus) (UniProt Q61831); assay: JNK3 AlphaScreen Assay (AID 530; active means well fitted curve in either direction with a large enough effect, not every such curve was filed as active;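 further: kinase came from lysate of stimulated human HepG2 cells; signal reports phosphorylation of biotinylated GST-cJun 1-79 at Ser73 with 10 µM ATP; series mostly up to about 57 µM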)
Procedure, shortened: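 Biotinylated GST-cJun(1-79) served as substrate for JNK3 in HepG2 lysates stimulated with IL-1beta and TNF-alpha. ATP was 10 uM final, pH 7.6. Ser73 phosphorylation was quantified by AlphaScreen (680 nm excitation).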

[3] = molecular target: 3',5'-cyclic-AMP phosphodiesterase 4B (Homo sapiens) (UniProt Q07343); assay: qHTS Assay for Inhibitors of PDE-IV (AID 607; active means well fitted activation curve with a large enough effect in the main read-out, with a control signal flat, not every such curve was filed as active)
Chain of 3',5'-cyclic-AMP phosphodiesterase 4B (Homo sapiens) (Q07343 whole entry, looked up): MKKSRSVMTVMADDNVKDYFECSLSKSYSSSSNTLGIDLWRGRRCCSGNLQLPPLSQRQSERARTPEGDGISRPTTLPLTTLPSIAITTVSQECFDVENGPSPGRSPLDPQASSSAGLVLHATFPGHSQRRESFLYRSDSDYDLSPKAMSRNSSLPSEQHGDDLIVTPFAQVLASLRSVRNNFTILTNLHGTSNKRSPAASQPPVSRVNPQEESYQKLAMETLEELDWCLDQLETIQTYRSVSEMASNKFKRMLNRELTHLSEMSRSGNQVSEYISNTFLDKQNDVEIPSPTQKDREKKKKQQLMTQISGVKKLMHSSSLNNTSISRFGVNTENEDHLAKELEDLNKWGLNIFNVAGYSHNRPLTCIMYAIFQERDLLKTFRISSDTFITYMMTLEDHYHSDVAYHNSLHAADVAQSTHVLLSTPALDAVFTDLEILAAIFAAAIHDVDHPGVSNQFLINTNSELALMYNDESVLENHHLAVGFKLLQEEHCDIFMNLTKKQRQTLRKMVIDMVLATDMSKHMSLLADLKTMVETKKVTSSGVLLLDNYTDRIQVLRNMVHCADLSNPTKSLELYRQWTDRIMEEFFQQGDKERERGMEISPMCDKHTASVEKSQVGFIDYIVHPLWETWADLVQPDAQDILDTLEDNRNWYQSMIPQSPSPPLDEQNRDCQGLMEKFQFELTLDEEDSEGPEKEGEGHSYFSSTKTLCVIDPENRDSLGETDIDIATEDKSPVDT
Procedure, shortened: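 ACTOne HEK293 cells carry a modified cAMP-gated CNG channel and express endogenous PDE4; plated 1000 cells/well, compounds up to 22.9 uM final. Membrane-potential dye fluorescence (ex 535/em 590) was read; parental cells received 10 uM forskolin + 100 uM RO 20-1724.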

[4] = molecular target: Cytochrome P450 2C9 (Homo sapiens) (UniProt P11712); assay: qHTS Assay for Inhibitors and Substrates of Cytochrome P450 2C9 (AID 883); further: nearly all actives have a fitted effect of over 60% in size; further: potency means the concentration at half of the fitted maximal effect
Chain of Cytochrome P450 2C9 (Homo sapiens) (P11712 whole entry, looked up): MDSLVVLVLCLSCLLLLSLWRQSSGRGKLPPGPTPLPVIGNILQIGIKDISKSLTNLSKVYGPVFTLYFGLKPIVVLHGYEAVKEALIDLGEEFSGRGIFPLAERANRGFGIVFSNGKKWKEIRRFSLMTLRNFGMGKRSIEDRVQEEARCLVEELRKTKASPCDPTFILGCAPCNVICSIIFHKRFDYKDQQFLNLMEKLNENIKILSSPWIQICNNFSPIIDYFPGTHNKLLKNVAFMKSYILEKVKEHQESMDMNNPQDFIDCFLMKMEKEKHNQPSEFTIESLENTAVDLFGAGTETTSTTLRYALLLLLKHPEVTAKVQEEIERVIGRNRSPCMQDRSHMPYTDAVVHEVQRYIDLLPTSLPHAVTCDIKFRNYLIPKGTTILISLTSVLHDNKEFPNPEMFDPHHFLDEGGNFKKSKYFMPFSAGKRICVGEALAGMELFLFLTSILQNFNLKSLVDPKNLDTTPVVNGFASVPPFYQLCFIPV
Procedure, shortened: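 CYP2C9 deoxyluciferin hydroxylation, 37C, 60 min with NADPH regeneration; 10nM enzyme, 100uM Luciferin-H (KM). Glo detection reagent stopped reaction; luminescence normalized to sulphaphenazole (57uM) full inhibition.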

[5] = molecular target: Cytochrome P450 3A4 (Homo sapiens) (UniProt P08684); assay: qHTS Assay for Inhibitors and Substrates of Cytochrome P450 3A4 (AID 884); further: potency means the concentration at half of the fitted maximal effect; nearly all actives have a fitted effect of over 50% in size
Chain of Cytochrome P450 3A4 (Homo sapiens) (P08684 whole entry, looked up): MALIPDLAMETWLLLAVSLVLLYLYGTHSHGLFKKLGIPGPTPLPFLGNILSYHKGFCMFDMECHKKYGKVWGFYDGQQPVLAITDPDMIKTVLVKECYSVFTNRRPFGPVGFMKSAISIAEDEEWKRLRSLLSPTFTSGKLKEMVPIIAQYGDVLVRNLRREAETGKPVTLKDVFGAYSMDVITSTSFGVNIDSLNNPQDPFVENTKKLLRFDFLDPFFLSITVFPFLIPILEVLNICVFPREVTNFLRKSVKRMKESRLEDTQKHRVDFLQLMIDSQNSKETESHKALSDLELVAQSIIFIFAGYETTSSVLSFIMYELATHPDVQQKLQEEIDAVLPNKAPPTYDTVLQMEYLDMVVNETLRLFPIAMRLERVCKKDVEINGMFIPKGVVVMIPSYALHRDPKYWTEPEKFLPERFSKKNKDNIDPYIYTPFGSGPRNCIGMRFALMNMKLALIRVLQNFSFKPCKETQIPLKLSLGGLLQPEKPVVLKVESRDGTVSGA
Procedure, shortened: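 Luminescent readout of luciferin produced by CYP3A4 (20 nM) dealkylation of Luciferin-PPXE, 25 uM (its KM). NADPH-driven reaction ran 60 min at RT after 10 min compound preincubation; data scaled to 57 uM ketoconazole as 100% inhibition.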

[6] = molecular target: Cytochrome P450 3A4 (Homo sapiens) (UniProt P08684); assay: qHTS Assay for Activators of Cytochrome P450 3A4 (AID 885); further: nearly all actives have a fitted effect of over 65% in size
Procedure, shortened: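 CYP3A4 activity: Luciferin-PPXE O-dealkylation, 25uM substrate, 200mM KPO4, RT throughout. Read-out is luciferase luminescence; higher values reflect activation.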

[7] = molecular target: Cytochrome P450 2C19 (Homo sapiens) (UniProt P33261); assay: qHTS Assay for Inhibitors and Substrates of Cytochrome P450 2C19 (AID 899); further: nearly all actives have a fitted effect of over 60% in size; further: potency means the concentration at half of the fitted maximal effect
Chain of Cytochrome P450 2C19 (Homo sapiens) (P33261 whole entry, looked up): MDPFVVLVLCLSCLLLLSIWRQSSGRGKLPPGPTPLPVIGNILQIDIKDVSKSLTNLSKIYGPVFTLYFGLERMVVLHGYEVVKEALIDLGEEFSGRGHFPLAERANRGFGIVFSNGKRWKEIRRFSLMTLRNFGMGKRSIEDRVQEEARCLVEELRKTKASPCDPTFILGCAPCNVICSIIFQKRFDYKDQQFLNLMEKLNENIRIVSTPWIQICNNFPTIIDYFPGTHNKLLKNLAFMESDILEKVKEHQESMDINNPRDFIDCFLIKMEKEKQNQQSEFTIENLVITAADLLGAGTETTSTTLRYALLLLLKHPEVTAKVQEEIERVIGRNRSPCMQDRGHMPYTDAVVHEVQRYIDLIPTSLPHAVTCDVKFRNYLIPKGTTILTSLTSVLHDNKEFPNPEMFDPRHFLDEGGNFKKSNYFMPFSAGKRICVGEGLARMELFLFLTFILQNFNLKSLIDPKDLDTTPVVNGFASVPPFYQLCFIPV
Procedure, shortened: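 In 50mM KPO4, the reaction held 5nM enzyme and KM-level (10uM) Luciferin-H EGE; it ran 60 min at 37C after NADPH regeneration and a 10 min compound preincubation. Luminescence values were scaled to 57uM ketoconazole as complete inhibition.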

[8] = molecular target: Cytochrome P450 2D6 (Homo sapiens) (UniProt P10635); assay: qHTS Assay for Inhibitors and Substrates of Cytochrome P450 2D6 (AID 891); further: nearly all actives have a fitted effect of over 60% in size; further: potency means the concentration at half of the fitted maximal effect
Chain of Cytochrome P450 2D6 (Homo sapiens) (P10635 whole entry, looked up): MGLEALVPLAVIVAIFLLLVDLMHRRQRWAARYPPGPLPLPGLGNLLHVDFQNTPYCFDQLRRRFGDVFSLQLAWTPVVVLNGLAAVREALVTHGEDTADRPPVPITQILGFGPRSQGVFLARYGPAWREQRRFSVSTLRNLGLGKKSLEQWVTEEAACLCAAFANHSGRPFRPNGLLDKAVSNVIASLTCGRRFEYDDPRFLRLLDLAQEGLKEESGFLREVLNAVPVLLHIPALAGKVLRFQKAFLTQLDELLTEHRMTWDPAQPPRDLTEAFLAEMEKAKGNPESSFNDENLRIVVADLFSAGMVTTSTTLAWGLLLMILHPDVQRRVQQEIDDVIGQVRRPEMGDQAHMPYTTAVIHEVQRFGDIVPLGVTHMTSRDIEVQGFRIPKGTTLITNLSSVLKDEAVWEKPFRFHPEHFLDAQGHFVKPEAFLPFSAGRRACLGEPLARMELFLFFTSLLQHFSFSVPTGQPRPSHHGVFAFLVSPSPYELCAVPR
Procedure, shortened: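 Luminescent read-out of luciferin formed by 5 nM human CYP2D6 demethylating 30 uM Luciferin-ME EGE (Km level) over 60 min at room temperature after NADPH regeneration addition. Data normalized to full inhibition by 1.43 uM quinidine.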

Measured: Potency

COC(=O)[C@@]1(Cc2ccc(OC)cc2)[C@H]2c3cc(C(=O)N4CCCC4)n(CCc4c[nH]c5cc(F)ccc45)c3C[C@H]2CN1C(=O)c1ccccc1
inactive: [2] | [3] | [6]
active: [1] 39.8 µM | [4] 3.16 µM | [5] 1.26 µM | [7] 3.98 µM

COC(=O)[C@@]1(Cc2ccccc2)[C@H]2c3cc(C(=O)N4CCCC4)n(Cc4cc(F)cc5c4OCOC5)c3C[C@H]2CN1C(=O)c1ccccc1
inactive: [1] | [2] | [3] | [6]
active: [4] 0.316 µM | [5] 3.98 µM | [7] 0.251 µM

COC(=O)[C@@]1(Cc2ccc(F)cc2)[C@H]2c3cc(C(=O)N4CCCC4)n(CCCNc4ncc(C(F)(F)F)cc4Cl)c3C[C@H]2CN1C(=O)c1ccccc1
inactive: [1] | [2] | [3] | [6]
active: [4] 3.16 µM | [5] 2.51 µM

C[C@@H](C(=O)Nc1ccc2ccccc2c1)[C@H]1C[C@]1(C)[C@H](NP(=O)(c1ccccc1)c1ccccc1)c1ccccc1
active: [1] 10 µM | [4] 3.16 µM | [5] 2 µM | [8] 0.794 µM
inactive: [2] | [3] | [6]

Cc1cc(C(=O)N[C@H](c2ccccc2)[C@@]2(C)C[C@@H]2[C@@H](C)C(=O)Nc2ccc3ccccc3c2)n(C)n1
active: [1] 20 µM | [4] 7.94 µM | [5] 0.794 µM | [8] 0.0398 µM
inactive: [2] | [3] | [6]

CCCCCC1=C2CNC(CC(C)C)(C(=O)OC)C=C2C(C)C1=O (stereo unspecified)
inactive: [2] | [3] | [6]
active: [1] 25.1 µM | [4] 3.16 µM | [8] 5.01 µM

CC1=C(C(=O)OCc2ccccc2)C(c2ccc3ccccc3c2)NC(=O)N1CCCCCC(=O)O (stereo unspecified)
inactive: [2] | [3] | [6]
active: [1] 20 µM | [4] 7.94 µM

C[C@@H](C(=O)Nc1ccc2ccccc2c1)[C@H]1C[C@]1(C)[C@H](NC(=O)c1cnccn1)c1ccccc1
active: [1] 25.1 µM | [4] 5.01 µM | [5] 0.631 µM
inactive: [2] | [3] | [6]

COC(=O)[C@@]1(Cc2ccc(OC)cc2)[C@H]2c3cc(C(=O)N(C)C)[nH]c3C[C@H]2CN1C(=O)c1ccccc1
active: [1] 20 µM | [4] 3.98 µM | [5] 1.58 µM | [7] 5.01 µM
inactive: [2] | [3]

O=C(NCCc1c[nH]c2ccccc12)[C@H]1C[C@@H]1[C@H](NP(=O)(c1ccccc1)c1ccccc1)c1ccccc1
inactive: [2] | [3]
active: [1] 12.6 µM | [4] 2 µM | [5] 1.58 µM | [7] 1.26 µM

COC(=O)[C@@]1(Cc2ccc(OC)cc2)[C@H]2c3cc(C(=O)N4CCCC4)n(CCc4c[nH]c5ccc(O)cc45)c3C[C@H]2CN1C(=O)c1ccccc1
active: [4] 3.16 µM | [5] 1.58 µM
inactive: [1] | [2] | [3] | [6]

C[C@@H](C(=O)Nc1ccc2ccccc2c1)[C@@H]1C[C@@]1(C)[C@@H](NS(=O)(=O)c1ccc2ccccc2c1)c1ccccc1
inactive: [2] | [3] | [4] | [6]
active: [1] 10 µM

COC(=O)[C@@]1(Cc2ccc(F)cc2)[C@@H]2[C@@H](CC(=O)[C@H]2CC(=O)C(=O)N2CCCC2)CN1C(=O)c1ccccc1
inactive: [1] | [2] | [3] | [6]
active: [5] 1.58 µM

C[C@@H](C(=O)NCCc1c[nH]c2ccccc12)[C@@H]1C[C@@]1(C)[C@@H](NC(=O)OCc1ccccc1)c1ccccc1
inactive: [2] | [3] | [6]
active: [1] 12.6 µM | [4] 2.51 µM | [5] 3.16 µM | [7] 0.794 µM

COC(=O)N[C@H](c1ccccc1)[C@@]1(C)C[C@@H]1[C@@H](C)C(=O)Nc1ccc2ccccc2c1
active: [1] 12.6 µM | [4] 3.98 µM | [5] 0.199 µM | [8] 0.0316 µM
inactive: [2] | [3] | [6]

COC(=O)[C@@]1(Cc2ccccc2)[C@H]2c3cc(C(=O)N4CCCC4)n(Cc4cccc5ccccc45)c3C[C@H]2CN1C(=O)c1ccccc1
inactive: [2] | [3] | [6]
active: [1] 15.8 µM | [4] 0.251 µM | [5] 1.58 µM | [7] 2.51 µM

COC(=O)[C@@]1(Cc2ccccc2)[C@H]2c3cc(C(=O)N4CCCC4)n(Cc4ccsc4Br)c3C[C@H]2CN1C(=O)c1ccccc1
active: [4] 2 µM | [5] 3.98 µM
inactive: [1] | [2] | [3] | [6]

COC(=O)[C@@]1(Cc2ccc(F)cc2)[C@H]2c3cc(C(=O)N4CCCC4)n(Cc4ccc(C)o4)c3C[C@H]2CN1C(=O)c1ccccc1
inactive: [2] | [3] | [6]
active: [1] 10 µM | [4] 3.98 µM | [5] 3.16 µM

COC(=O)[C@@]1(Cc2ccccc2)[C@H]2c3cc(C(=O)N4CCCC4)n(Cc4ccc(C)o4)c3C[C@H]2CN1C(=O)c1ccccc1
inactive: [2] | [3]
active: [1] 12.6 µM | [5] 2 µM

Cc1cc(C(=O)N[C@@H](c2ccccc2)[C@]2(C)C[C@H]2[C@@H](C)C(=O)Nc2ccc3ccccc3c2)n(C)n1
inactive: [2] | [3] | [6]
active: [1] 12.6 µM | [4] 3.98 µM | [5] 0.794 µM

CC(=O)N[C@@H](c1ccccc1)[C@]1(C)C[C@H]1[C@@H](C)C(=O)Nc1ccc2ccccc2c1
inactive: [2] | [3]
active: [1] 12.6 µM | [4] 6.31 µM | [5] 7.94 µM | [7] 0.398 µM

CC1=C(\C=C/C(C)=C/C=C\C(C)=C\CO)C(C)(C)CCC1
inactive: [1] | [2] | [3] | [4] | [8] | [7]

CCCc1cc2c(n1Cc1ccc(OC)cc1)C(C)C1CN(C(=O)c3ccccc3)C(C)(C(=O)OC)C21 (stereo unspecified)
inactive: [2] | [3] | [6]
active: [1] 15.8 µM | [5] 3.16 µM

NCCC[C@@H](CC(=O)N[C@@H]1CCNC[C@H]1C(=O)N[C@H](CC(=O)N[C@@H](CCC(=O)O)CC(=O)O)Cc1ccccc1)NC(=O)C[C@H](CO)NC(=O)[C@@H]1CCCC[C@H]1N
inactive: [1] | [2] | [3] | [4] | [8] | [7]

COC(=O)[C@@]1(Cc2ccc(F)cc2)[C@H]2c3cc(C(=O)N4CCCC4)n(CCN4CNCC4=O)c3C[C@H]2CN1C(=O)c1ccccc1
inactive: [2] | [3] | [6]
active: [1] 15.8 µM | [4] 7.94 µM | [5] 2 µM

COC(=O)C1(Cc2ccccc2)C=C2C(=C(C(C)C)C(=O)C2C)CN1 (stereo unspecified)
active: [1] 15.8 µM | [5] 7.94 µM
inactive: [2] | [3] | [6]

COC(=O)C1(Cc2ccccc2)C2c3cc(C(=O)N4CCCC4)n(Cc4ccc(OC(F)(F)F)cc4)c3CC2CN1C(=O)c1ccccc1 (stereo unspecified)
active: [5] 3.16 µM
inactive: [1] | [2] | [3] | [6]

COC(=O)[C@@]1(Cc2ccccc2)[C@H]2c3cc(C(=O)N4CCCC4)n(Cc4ccc(S(C)(=O)=O)cc4)c3C[C@H]2CN1C(=O)c1ccccc1
active: [5] 3.16 µM
inactive: [1] | [2] | [3] | [6]

COc1ccc(COC2OC[C@]3(C)[C@H]4C5=C(CN3C(=O)OC(C)(C)C)[C@H](C)C(CO)C(CO)C5CC[C@@H]24)cc1 (stereo partly specified)
inactive: [1] | [2] | [3] | [6]
active: [5] 7.94 µM

C/C(=C\C1CCCCC1)C(NC(=O)c1ccc(C(F)(F)F)cc1)c1ccc(-c2ccccc2)cc1 (stereo unspecified)
inactive: [1] | [2] | [3] | [6]

CCCc1cc2c(n1CCc1ccc(Cl)cc1)C(C)C1CN(C(=O)c3ccccc3)C(C)(C(=O)OC)C21 (stereo unspecified)
inactive: [2] | [3] | [6]
active: [1] 25.1 µM | [5] 5.01 µM | [8] 5.01 µM | [7] 6.31 µM

O=C(N[C@@H](c1ccccc1)[C@@H]1C[C@H]1C(=O)NCc1ccccn1)OCc1ccccc1
active: [1] 10 µM | [5] 6.31 µM | [7] 7.94 µM
inactive: [2] | [3]

CNC(=O)[C@H](C)[C@H]1C[C@]1(C)[C@H](NC(=O)OCc1ccccc1)c1ccccc1
active: [1] 20 µM | [5] 2 µM
inactive: [2] | [3] | [6]

COC(=O)[C@@]1(Cc2ccccc2)[C@H]2c3cc(C(=O)N4CCCC4)n(CCc4ccccn4)c3C[C@H]2CN1C(=O)c1ccccc1
active: [5] 2 µM
inactive: [1] | [2] | [3] | [6]

COC(=O)C1(CC(C)C)C=C2C(=C(c3ccccc3)C(=O)C2C)CN1 (stereo unspecified)
inactive: [2] | [3] | [6]
active: [1] 15.8 µM
